From PubChem BioAssay
Luciferase inh = blocks purified firefly luciferase enzyme activity; P08659; purified P. pyralis luciferase, luminescence, biochemical; Potency, µM (top dose mostly 115 µM), actives largely listed as inhibitors; 76,000 tested, 2.5% active; further: nearly all actives have a fitted effect of over 65% in size
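Luminescence read by CCD imager after adding enzyme (10nM final) to wells holding compound, titrated in qHTS. Substrates 10uM each D-luciferin and ATP; buffer 50mM Tris acetate pH 7.5, 10mM Mg acetate, Tween-20, BSA.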
GPT2 inh = inhibitors of human GPT2 alanine aminotransferase | Recombinant GPT2, coupled pyruvate oxidase/HRP Amplex Red fluorescence | Potency, µM (titrated, usually from 57.7 µM), hits mostly inhibitors | 100,000 tested, 0.25% active | AID 1671188; further: nearly all actives have a fitted effect of over 60% in size
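Inhibition is scored from Amplex Red fluorescence generated when pyruvate oxidase and HRP act on pyruvate released by GPT2. Reactions contain 10ng/uL enzyme, 250uM a-KG and 2mM L-alanine and run 30 min at room temperature.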
NPR1 antag = antagonists of human natriuretic peptide receptor Npr1 | P16066 | Potency, µM (highest dose often 46.3 µM), usual class: inhibitors | HEK293 hNpr1 GloSensor cGMP, ANP-stimulated luminescence | 76,000 tested, 1.6% active; calls by dose curve; further: nearly all actives have a fitted effect of over 60% in size
Target sequence (P16066 whole entry, looked up): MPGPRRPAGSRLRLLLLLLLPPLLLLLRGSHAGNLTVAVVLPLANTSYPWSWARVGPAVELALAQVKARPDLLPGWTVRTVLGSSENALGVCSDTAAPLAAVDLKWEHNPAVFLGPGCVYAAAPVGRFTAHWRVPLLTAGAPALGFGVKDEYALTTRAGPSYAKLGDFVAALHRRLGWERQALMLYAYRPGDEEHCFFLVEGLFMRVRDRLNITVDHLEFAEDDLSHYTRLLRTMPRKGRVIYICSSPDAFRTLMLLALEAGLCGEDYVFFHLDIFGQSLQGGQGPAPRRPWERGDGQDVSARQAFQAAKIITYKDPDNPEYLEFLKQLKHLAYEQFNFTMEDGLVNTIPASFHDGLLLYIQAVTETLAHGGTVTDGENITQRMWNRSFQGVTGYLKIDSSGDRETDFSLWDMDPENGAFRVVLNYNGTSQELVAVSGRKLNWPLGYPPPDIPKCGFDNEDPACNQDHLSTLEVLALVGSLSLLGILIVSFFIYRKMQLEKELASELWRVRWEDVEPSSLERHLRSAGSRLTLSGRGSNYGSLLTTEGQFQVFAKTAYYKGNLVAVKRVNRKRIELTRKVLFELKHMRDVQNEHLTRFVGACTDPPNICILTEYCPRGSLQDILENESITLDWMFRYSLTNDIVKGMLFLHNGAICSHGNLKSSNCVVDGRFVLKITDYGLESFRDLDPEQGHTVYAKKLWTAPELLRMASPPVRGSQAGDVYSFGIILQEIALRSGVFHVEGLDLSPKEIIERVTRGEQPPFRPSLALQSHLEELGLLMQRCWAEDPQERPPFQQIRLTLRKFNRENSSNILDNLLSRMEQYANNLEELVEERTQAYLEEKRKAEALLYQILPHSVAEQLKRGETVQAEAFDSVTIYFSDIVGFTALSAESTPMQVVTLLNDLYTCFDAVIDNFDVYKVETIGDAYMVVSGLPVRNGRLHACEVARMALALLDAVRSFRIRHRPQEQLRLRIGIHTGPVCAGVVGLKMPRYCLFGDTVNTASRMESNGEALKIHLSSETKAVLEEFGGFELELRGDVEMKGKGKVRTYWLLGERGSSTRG
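Compound pre-incubated 30 min at room temperature on GloSensor-loaded HEK293 cells stably carrying hNpr1 and the pGS-40F cGMP biosensor. Stimulation uses hNppA at 0.1 nM final; luminescence is taken at baseline and 20 min post-agonist.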
3T3 cytotox = kills NIH 3T3 cells. AID 1345082. NIH 3T3 viability, CellTiter-Glo ATP luminescence, 48-72 h. Potency, µM (series often up to 96.7 µM), hits mostly inhibitors. 94,000 tested, 4.3% active; further: nearly all actives have a fitted effect of over 55% in size
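Cytotoxicity was measured by CellTiter-Glo ATP luminescence after 48 or 72 h compound exposure at 37 °C. Mouse NIH 3T3 fibroblasts were seeded at 400 cells/well and dosed by 23 nL pin transfer.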
HEK cytotox = kills HEK 293 cells; HEK 293 viability, ATP luminescence (CellTiter-Glo), 48-72 h; Potency, µM (titrated, usually from 115 µM), hits mostly inhibitors; 94,000 tested, 6.6% active; AID 1345083; further: nearly all actives have a fitted effect of over 60% in size
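250 HEK 293 cells/well; compound by pintool; incubated 48 or 72 hr at 37 degree Celsius; CellTiter-Glo added, 10 min RT, luminescence imaged.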
NPR1 antag cnf = hNpr1 antagonism, confirmation assay. Potency, µM (highest dose often 57.6 µM), actives largely listed as inhibitors. HEK293 hNpr1 cGMP GloSensor luminescence, ANP-stimulated. shares compounds with NPR1 antag. 1,400 tested, 76% active; calls by dose curve; further: nearly all actives have a fitted effect of over 70% in size
Npr2 selectivity = antagonizes human Npr2, subtype selectivity check. shares compounds with NPR1 antag. 1,400 tested, 67% active. AID 1347046. HEK293 hNpr2 GloSensor cGMP luminescence, CNP-stimulated. Potency, µM (titrated, usually from 57.6 µM), most hits filed as inhibitors; calls by dose curve; further: nearly all actives have a fitted effect of over 70% in size
FLuc inh counter = FLuc enzyme inhibition, Npr1 counter-screen; shares compounds with NPR1 antag; purified FLuc enzyme, luminescence, Km substrate; Potency, µM (top dose mostly 57.6 µM), most hits filed as inhibitors; 1,400 tested, 0.7% active; AID 1347047
GloSensor cGMP = counter-screen for Npr1 antagonists: GloSensor control cell line | shares compounds with NPR1 antag | HEK293 GloSensor cGMP, SNP-stimulated, luminescence | Potency, µM (titrated, usually from 57.6 µM), hits mostly inhibitors | 1,400 tested, 69% active; calls by dose curve; further: nearly all actives have a fitted effect of over 70% in size
Of the large screens only hits and unclear results are named; the others gave an inactive call (follow-up assays come after a bar, where shown). This is a sample that favours compounds with a hit; in the whole collection about 10% have one here. Unless noted, the call rests on the fitted dose curve; in most records, active means well fitted curve in the direction sought with a large enough effect; inconclusive means small, poorly fitted or top-dose-only effect, or another doubt; inactive means no such curve, though single readings can be large; an effect the other way counts as inactive or inconclusive.

Cc1oc(C(O)c2cncnc2)nc1C(=O)Nc1ccc2c(c1)NC(=O)CO2 (stereo unspecified)	3T3 cytotox inconclusive
O=C(NC1CCCC1)N1CC(Oc2cccc(-c3nc(-c4ccccc4)no3)c2)C1	3T3 cytotox inconclusive, HEK cytotox inconclusive
COCc1ccc2c(c1)c(OC(C)(C)C(=O)N(C)C)nn2Cc1ccccc1	3T3 cytotox inconclusive
O=C(N[C@H]1CCN2C(=O)c3cc(-c4ccccc4)ccc3NC(=O)[C@H]12)c1cccs1	none
CC1=C[C@@H](CNC(=O)NC2CCCCC2)[C@H](C(C)C)C[C@H]1Cc1nc2c(C)cccc2[nH]1	none
CCN1CCN(C(=O)c2cn3cc(-c4ccc(F)cc4)sc3n2)CC1	none (no result: Luciferase inh, NPR1 antag)
O=C(c1cccc(Cl)c1)N1CCCC(C(=O)N2CCC(N3CCCC3=O)CC2)C1 (stereo unspecified)	none (no result: Luciferase inh, NPR1 antag)
O=C(Nc1cccnc1)c1cc(-c2ccccc2F)cc2c1OCCN2Cc1cccnc1	NPR1 antag inconclusive, 3T3 cytotox 40µM, HEK cytotox inconclusive | NPR1 antag cnf inconclusive | Npr2 selectivity 31µM | FLuc inh counter inactive | GloSensor cGMP inactive
COc1ccc(-c2noc([C@@H]3Cc4nc[nH]c4CN3C(=O)NC3CCCCC3)n2)cc1	Luciferase inh inconclusive, 3T3 cytotox inconclusive
CC(C)CCN1CCC(N2CCN(S(=O)(=O)Cc3ccc(F)cc3Cl)CC2)C1=O (stereo unspecified)	HEK cytotox inconclusive
O=C(NC1CCCN(c2cc(-c3ccc(F)cc3)[nH]n2)C1)c1ccccn1 (stereo unspecified)	Luciferase inh inconclusive, 3T3 cytotox inconclusive, HEK cytotox inconclusive
COc1ccc(CN2CCn3c(nn(-c4ccc([N+](=O)[O-])cc4)c3=O)C2)cc1	NPR1 antag 11.2µM, 3T3 cytotox inconclusive, HEK cytotox inconclusive | NPR1 antag cnf 21.7µM | Npr2 selectivity 21.7µM | FLuc inh counter inactive | GloSensor cGMP 21.7µM
O=C(c1cc2n(n1)CC(c1ccc(Cl)cc1)OC2)N1CCN(c2ccc(Cl)cc2)CC1 (stereo unspecified)	NPR1 antag 12.6µM, 3T3 cytotox inconclusive, HEK cytotox 31.6µM | NPR1 antag cnf inconclusive | Npr2 selectivity inconclusive | FLuc inh counter inactive | GloSensor cGMP inconclusive
CC1(c2ccccc2)N(Cc2ccccc2F)C(=O)OC12CCN(C(=O)c1cnccn1)CC2 (stereo unspecified)	3T3 cytotox inconclusive
Cc1nn2c(c1-c1ccccc1-c1ccccc1)N(Cc1ccccc1)CCC2	NPR1 antag 14µM, 3T3 cytotox 13µM, HEK cytotox inconclusive | NPR1 antag cnf 6.3µM | Npr2 selectivity 8.9µM | FLuc inh counter inactive | GloSensor cGMP 4µM
O=C(NCC(F)F)C1CCN(c2nccc(Nc3ccccc3Cl)n2)CC1	3T3 cytotox inconclusive, HEK cytotox inconclusive (no result: Luciferase inh, NPR1 antag)
O=C(c1ccc(F)cc1)N1CCN(c2nccc(Nc3ccccc3Cl)n2)CC1	3T3 cytotox inconclusive, HEK cytotox inconclusive (no result: Luciferase inh, NPR1 antag)
CCc1cccc(NC(=O)N2CCCC(c3noc(COc4ccccc4F)n3)C2)c1 (stereo unspecified)	Luciferase inh inconclusive, 3T3 cytotox inconclusive, HEK cytotox inconclusive
O=C(NCc1ccccc1Cl)c1cc2n(n1)CC(c1ccc(Cl)cc1)OC2 (stereo unspecified)	GPT2 inh inconclusive, NPR1 antag inconclusive, 3T3 cytotox inconclusive, HEK cytotox inconclusive | NPR1 antag cnf inconclusive | Npr2 selectivity inconclusive | FLuc inh counter inactive | GloSensor cGMP inconclusive
COc1ccccc1-c1cccc(C(=O)N2CCN([S+](=O)([O-])c3ccc(C)cc3)CC2)c1	3T3 cytotox inconclusive, HEK cytotox inconclusive (no result: Luciferase inh, NPR1 antag)
O=C(N1CC(Oc2ccc(-c3nc(-c4ccccc4)no3)cc2)C1)C1(c2ccccc2)CC1	NPR1 antag inconclusive, 3T3 cytotox inconclusive, HEK cytotox 22µM | NPR1 antag cnf inconclusive | Npr2 selectivity 22µM | FLuc inh counter inactive | GloSensor cGMP 22µM
CC(=O)NCc1nnc2n1C(C(=O)NCCc1ccccc1F)CC2 (stereo unspecified)	none (no result: Luciferase inh, NPR1 antag)
CC(=O)N1CCN(c2nc3c(s2)CC(C(=O)Nc2cc(F)cc(F)c2)CC3)CC1 (stereo unspecified)	NPR1 antag 10µM, 3T3 cytotox inconclusive, HEK cytotox 10µM | NPR1 antag cnf 17µM | Npr2 selectivity 19µM | FLuc inh counter inactive | GloSensor cGMP 11µM
CC(C)N1CCN(C(=O)c2cc3n(n2)CC(c2ccc(Br)cc2)OC3)CC1 (stereo unspecified)	NPR1 antag inconclusive, 3T3 cytotox inconclusive, HEK cytotox inconclusive | NPR1 antag cnf inconclusive | Npr2 selectivity inconclusive | FLuc inh counter inactive | GloSensor cGMP inconclusive
O=C(Nc1ccc(F)cc1)c1ccc(Cn2ccn3nc4c(c3c2=O)CCCC4)cc1	none
COc1cccc(N2CCN(c3nc(C(=O)NCc4cccc(C)c4)cs3)CC2)c1	NPR1 antag 13µM, 3T3 cytotox inconclusive, HEK cytotox inconclusive | NPR1 antag cnf 12µM | Npr2 selectivity 11µM | FLuc inh counter inactive | GloSensor cGMP 12µM
CC1=C(C(=O)OC(C)C)C(c2ccccc2Cl)N2C(CC(=O)N3CCCC3)=CSC2=N1 (stereo unspecified)	NPR1 antag 13µM, HEK cytotox inconclusive | NPR1 antag cnf 24µM | Npr2 selectivity 22µM | FLuc inh counter inactive | GloSensor cGMP inconclusive
Cc1nn2c(c1-c1ccccc1-c1ccccc1)N(CCC(C)C)CCC2	NPR1 antag 1.6µM, 3T3 cytotox 8.9µM, HEK cytotox 7.9µM | NPR1 antag cnf 0.99µM | Npr2 selectivity 1.6µM | FLuc inh counter inactive | GloSensor cGMP 0.79µM
O=C(Nc1cccc(-c2nnc3n2CCCC3)c1)C1CCCC1	none
CN(C)c1cccc(C(=O)N2CCC(OCCOc3ccc(F)cc3)CC2)c1	NPR1 antag 12.6µM, 3T3 cytotox inconclusive, HEK cytotox inconclusive | NPR1 antag cnf 24.3µM | Npr2 selectivity 24.3µM | FLuc inh counter inactive | GloSensor cGMP 21.7µM
O=C(OCc1ccccc1)N1CCCN(c2cc(C3CC(O)C3)ncn2)CC1 (stereo unspecified)	NPR1 antag 8.9µM, HEK cytotox inconclusive | NPR1 antag cnf 15µM | Npr2 selectivity 15µM | FLuc inh counter inactive | GloSensor cGMP 14µM
